Records with an inconclusive call do not appear. The source made the active and inactive calls. How the source made its calls, unless noted: active means hit-call score of the fitted dose curve at least 0.9, where 1 is the maximum; inactive means score below 0.9.
Columns and labels:
[1] = target: Transcription factor E2F1 (Homo sapiens) (UniProt Q01094); experiment: ATG_E2F_CIS: Attagene CIS-FACTORIAL HepG2 Assay for human E2F Transcription Factor 1 (AID 2282935); conditions: HepG2 Attagene cis-reporter, E2F reporter RNA transcripts; actives raise or lower the signal
Method in brief: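 Endogenous E2F1 activity read through cis-promoter reporter units transfected into HepG2. After 24 h compound treatment, reporter mRNA measured by RT-PCR, HpaI digestion and capillary electrophoresis. Bidirectional fit versus DMSO.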

[2] = ATG_GRE_CIS: Attagene CIS-FACTORIAL HepG2 Assay for human Glucocorticoid Response Elements (GRE) (AID 2282947); conditions: HepG2 GRE cis-reporter, Attagene multiplex mRNA; actives raise or lower the signal
Method in brief: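 Transiently transfected HepG2 cells carrying GRE cis-reporter units (endogenous TF activity) dosed 24 h; reporter mRNA quantified by RT-PCR, 6-FAM labelling, HpaI digestion and capillary electrophoresis. Bidirectional fit versus DMSO baseline.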

[3] = ATG_ISRE_CIS: Attagene CIS-FACTORIAL HepG2 Assay for human Interferon Regulatory Factor 1 (IRF1) binding to an Interferon-Stimulated Response Element (ISRE) (AID 2282948); conditions: HepG2 ISRE cis-reporter (Attagene), mRNA transcription readout; actives raise or lower the signal
Method in brief: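 Quantitation relies on labelled RT-PCR fragments separated by capillary electrophoresis. Human HepG2 cells bearing cis-promoter reporter constructs were treated 24 h; DMSO served as baseline for bidirectional fitting.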

[4] = target: Hypoxia-inducible factor 1-alpha (Homo sapiens) (UniProt Q16665); experiment: ATG_HIF1a_CIS: Attagene CIS-FACTORIAL HepG2 Assay for human Hypoxia Inducible Factor 1 (HIF1A) (AID 2282951); conditions: HepG2 Attagene cis-factorial HIF1a reporter transcription; actives raise or lower the signal
Method in brief: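 After 24 h chemical exposure of reporter-transfected HepG2 cells, reporter cDNA was PCR-amplified, labelled by 6-FAM primer extension (2 min 95 C, 20 s 68 C, 10 min 72 C), HpaI-cut (2 h, 37 C) and analysed by CE.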

[5] = target: Hepatocyte nuclear factor 6 (Homo sapiens) (UniProt Q9UBC0); experiment: ATG_HNF6_CIS: Attagene CIS-FACTORIAL HepG2 Assay for human Hepatocyte Nuclear Factor 6 (HNF6) (AID 2282952); conditions: HepG2 Attagene cis-factorial HNF6 reporter transcription; actives raise or lower the signal
Method in brief: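 Cells are HepG2 carrying transiently transfected cis-promoter reporter units. Treatment lasts 24 h, after which reporter transcripts are reverse-transcribed, amplified, FAM-labelled and sized by capillary electrophoresis. DMSO serves as baseline.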

[6] = target: Heat shock factor protein 1 (Homo sapiens) (UniProt Q00613); experiment: ATG_HSE_CIS: Attagene CIS-FACTORIAL HepG2 Assay for human Heat Shock Transcription Factor 1 (HSE) (AID 2282953); conditions: HepG2 HSE cis-reporter, Attagene RNA transcription; actives raise or lower the signal
Method in brief: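 After a 24 h incubation with test chemical, transfected HepG2 cells were harvested for RNA; reporter transcripts were measured by RT-PCR and capillary electrophoresis. Values reflect gain or loss of signal relative to DMSO.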

[7] = ATG_MRE_CIS: Attagene CIS-FACTORIAL HepG2 Assay for human Metal Responsive Element (MRE) (AID 2282954); conditions: HepG2 MRE cis-reporter transcription, Attagene multiplex; actives raise or lower the signal
Method in brief: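 HepG2 cells transiently transfected with cis-element-driven reporter units; mRNA measured 24 h after dosing. Reporter transcripts quantified by RT-PCR, FAM labelling, HpaI digestion and capillary electrophoresis; bidirectional fit versus DMSO.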

[8] = ATG_PBREM_CIS: Attagene CIS-FACTORIAL HepG2 Assay for human Phenobarbital-responsive Enhancer Module (PBREM) (AID 2282955); conditions: HepG2 PBREM cis-reporter, Attagene multiplexed transcription; actives raise or lower the signal
Method in brief: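 Measures endogenous factor action on a phenobarbital-responsive enhancer module. HepG2 transiently carrying cis reporters, 24 h treatment, mRNA read-out by RT-PCR plus capillary electrophoresis.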

[9] = target: Transcriptional activator Myb (Homo sapiens) (UniProt P10242); experiment: ATG_Myb_CIS: Attagene CIS-FACTORIAL HepG2 Assay for human Myeloblastosis (Myb) Proto-Oncogene Transcription Factor (AID 2282986); conditions: HepG2 Attagene CIS-FACTORIAL Myb reporter transcription; actives raise or lower the signal
Method in brief: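 After 24 h of compound dosing, total RNA from transfected HepG2 cells is reverse-transcribed and the reporter sequences amplified, labeled and separated by capillary electrophoresis. Values come from bidirectional fitting against DMSO.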

[10] = target: Nuclear respiratory factor 1 (Homo sapiens) (UniProt Q16656); experiment: ATG_NRF1_CIS: Attagene CIS-FACTORIAL HepG2 Assay for human Nuclear Respiratory Factor 1 (NRF1) Orphan Gene (AID 2282987); conditions: HepG2 NRF1 cis-element reporter, Attagene multiplex; actives raise or lower the signal
Method in brief: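 Measured: fluorescent reporter-specific RT-PCR products from transfected HepG2 cells, separated by capillary electrophoresis. Exposure lasted 24 h. Analysis used bidirectional curve fitting with DMSO as negative control.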

[11] = target: Cellular tumor antigen p53 (Homo sapiens) (UniProt P04637); experiment: TOX21_p53_BLA_p2_ratio: Tox21 HCT-116 p53 Agonism Beta-lactamase Assay, Ratio, Phase 2 (AID 2283592; active means hit-call score of the fitted dose curve at least 0.9, where 1 is the maximum)
Method in brief: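 Human colon HCT116 cells with an inducible p53 beta-lactamase reporter are exposed to test chemicals for 16 h at 37C. Reporter induction is read as the 460/530 nm emission ratio after CCF4-AM loading, normalized to DMSO.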

[12] = target: Cellular tumor antigen p53 (Homo sapiens) (UniProt P04637); experiment: TOX21_p53_BLA_p5_ratio: Tox21 HCT-116 p53 Agonism Beta-lactamase Assay, Ratio, Phase 5 (AID 2283599; active means hit-call score of the fitted dose curve at least 0.9, where 1 is the maximum)
Method in brief: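 HCT-116 p53-bla cells (4000/well) plated 5 h, dosed with compound (217-fold DMSO dilution) for 16 h at 37 C; CCF4-AM substrate 2 h at room temperature. Activity is the 460/530 nm emission ratio (405 nm excitation), fitted in gain-of-signal direction versus DMSO.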

[13] = target: Cellular tumor antigen p53 (Homo sapiens) (UniProt P04637); experiment: TOX21_p53_BLA_p4_ratio: Tox21 HCT-116 p53 Agonism Beta-lactamase Assay, Ratio, Phase 4 (AID 2283601; active means hit-call score of the fitted dose curve at least 0.9, where 1 is the maximum)
Method in brief: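 HCT-116 p53 beta-lactamase reporter cells (4000/well) preincubated 5 h, then compound (217-fold dilution of DMSO stock) for 16 h at 37C. CCF4-AM substrate added 2 h at room temperature; 460/530 nm emission ratio fitted upward versus DMSO.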

[14] = ATG_M_61_CIS: Attagene CIS-FACTORIAL HepG2 Assay for M61 Transcription Factor (Internal Marker) (AID 2282937); conditions: HepG2 Attagene CIS-FACTORIAL M61 internal marker reporter; actives raise or lower the signal
Method in brief: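 Transfect HepG2 with MRTUs; dose 24 h; isolate RNA; reverse-transcribe with DNase I treatment; PCR-amplify, FAM-label and cut with HpaI for 2 h at 37 C; resolve by CE. Bidirectional fitting against DMSO.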

[15] = ATG_TCF_b_cat_CIS: Attagene CIS-FACTORIAL HepG2 Assay for human T-Cell-Factor with beta-catenin (TCF/b-cat) (AID 2282965); conditions: HepG2 TCF/beta-catenin cis-reporter transcription, actives raise or lower the signal
Method in brief: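 Cells of the HepG2 line carry transiently transfected reporter units whose promoters respond to endogenous factors. Twenty-four hours post-dosing, reporter mRNA induction is measured by fluorescent RT-PCR and capillary electrophoresis, with DMSO as baseline.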

[16] = ATG_M_06_TRANS: Attagene TRANS-FACTORIAL HepG2 Assay for M06 Transcription Factor (Internal Marker) (AID 2282983; active means hit-call score of the fitted dose curve at least 0.9, where 1 is the maximum;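 further: reporter transcript level by RT-PCR then capillary electrophoresis fluorescence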); conditions: HepG2 Attagene TRANS M06 internal marker reporter
Method in brief: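 Internal-marker background readout from a multiplexed TRANS reporter system in HepG2; 24 h dosing; mRNA induction quantified by RT-PCR plus capillary electrophoresis fluorescence; DMSO as negative control and baseline.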

[17] = target: Nuclear receptor subfamily 4 group A member 2 (Homo sapiens) (UniProt P43354); experiment: ATG_NURR1_TRANS: Attagene TRANS-FACTORIAL HepG2 Assay for human Nuclear Receptor Related Protein 1 (NURR1) (AID 2282985; active means hit-call score of the fitted dose curve at least 0.9, where 1 is the maximum); conditions: HepG2 Attagene TRANS reporter, mRNA readout
Method in brief: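 HepG2 cells transiently transfected with NURR1-Gal4 chimera and GAL4-UAS reporter units; after 24 hr compound exposure, reporter mRNA quantified by RT-PCR and capillary electrophoresis; gain of signal fitted against DMSO.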

[18] = target: Cellular tumor antigen p53 (Homo sapiens) (UniProt P04637); experiment: TOX21_p53_BLA_p3_ratio: Tox21 HCT-116 p53 Agonism Beta-lactamase Assay, Ratio, Phase 3 (AID 2283596; active means hit-call score of the fitted dose curve at least 0.9, where 1 is the maximum)
Method in brief: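 HCT116 p53-bla cells (4000/well) given compound in DMSO (217-fold dilution) after 5 h, incubated 16 h at 37C. CCF4-AM substrate 2 h at room temperature; 460/530 nm emission ratio, gain fitted against DMSO.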

[19] = ATG_PPRE_CIS: Attagene CIS-FACTORIAL HepG2 Assay for human Peroxisome Proliferator-activated Response Element (PPRE) (AID 2282958); conditions: HepG2 PPRE cis-element reporter, Attagene transcription factor profiling; actives raise or lower the signal
Method in brief: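 PPRE activity in HepG2: transient cis-reporter transfection, 24 h compound incubation, reporter mRNA by RT-PCR and CE fluorescence; gain/loss fitted against DMSO.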

[20] = target: Retinoic acid receptor RXR-alpha (Homo sapiens) (UniProt P19793); experiment: ATG_RXRa_TRANS: Attagene TRANS-FACTORIAL HepG2 Assay for human Retinoid X Receptor alpha (RXRa) (AID 2283012; active means hit-call score of the fitted dose curve at least 0.9, where 1 is the maximum)
Method in brief: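 HepG2 cells transiently transfected with GAL4-UAS reporter units and chimeric RXRa-Gal4 protein, treated 24 h. Reporter mRNA measured by RT-PCR, fluorescent labelling, HpaI digestion and capillary electrophoresis. Induction fitted against DMSO.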

Measured: AC50

Chain of Transcription factor E2F1 (Homo sapiens) (Q01094 whole entry, looked up): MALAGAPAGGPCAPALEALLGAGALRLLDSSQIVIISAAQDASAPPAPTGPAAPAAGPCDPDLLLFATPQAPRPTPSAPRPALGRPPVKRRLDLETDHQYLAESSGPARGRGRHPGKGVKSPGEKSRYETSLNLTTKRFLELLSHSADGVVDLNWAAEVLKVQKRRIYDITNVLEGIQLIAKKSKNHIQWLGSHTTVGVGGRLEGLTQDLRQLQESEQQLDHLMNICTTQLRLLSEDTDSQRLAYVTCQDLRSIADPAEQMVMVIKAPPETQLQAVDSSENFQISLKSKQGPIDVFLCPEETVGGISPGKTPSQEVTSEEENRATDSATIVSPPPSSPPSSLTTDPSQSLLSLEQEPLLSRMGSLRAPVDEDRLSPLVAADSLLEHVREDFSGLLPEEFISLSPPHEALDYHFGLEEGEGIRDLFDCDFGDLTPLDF
Chain of Heat shock factor protein 1 (Homo sapiens) (Q00613 whole entry, looked up): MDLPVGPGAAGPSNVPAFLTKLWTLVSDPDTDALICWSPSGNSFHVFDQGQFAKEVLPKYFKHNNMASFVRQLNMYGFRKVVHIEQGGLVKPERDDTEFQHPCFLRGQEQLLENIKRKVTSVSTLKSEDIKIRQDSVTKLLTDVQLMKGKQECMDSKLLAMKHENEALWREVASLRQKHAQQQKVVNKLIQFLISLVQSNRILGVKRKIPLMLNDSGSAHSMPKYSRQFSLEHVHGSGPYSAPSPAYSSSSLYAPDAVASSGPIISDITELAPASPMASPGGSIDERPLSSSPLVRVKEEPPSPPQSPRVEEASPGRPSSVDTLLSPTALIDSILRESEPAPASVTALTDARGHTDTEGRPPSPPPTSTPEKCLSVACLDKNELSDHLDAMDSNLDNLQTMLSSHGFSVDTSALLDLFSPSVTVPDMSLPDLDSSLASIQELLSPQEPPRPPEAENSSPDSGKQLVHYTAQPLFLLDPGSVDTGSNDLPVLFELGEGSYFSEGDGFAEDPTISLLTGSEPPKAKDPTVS
Chain of Nuclear respiratory factor 1 (Homo sapiens) (Q16656 whole entry, looked up): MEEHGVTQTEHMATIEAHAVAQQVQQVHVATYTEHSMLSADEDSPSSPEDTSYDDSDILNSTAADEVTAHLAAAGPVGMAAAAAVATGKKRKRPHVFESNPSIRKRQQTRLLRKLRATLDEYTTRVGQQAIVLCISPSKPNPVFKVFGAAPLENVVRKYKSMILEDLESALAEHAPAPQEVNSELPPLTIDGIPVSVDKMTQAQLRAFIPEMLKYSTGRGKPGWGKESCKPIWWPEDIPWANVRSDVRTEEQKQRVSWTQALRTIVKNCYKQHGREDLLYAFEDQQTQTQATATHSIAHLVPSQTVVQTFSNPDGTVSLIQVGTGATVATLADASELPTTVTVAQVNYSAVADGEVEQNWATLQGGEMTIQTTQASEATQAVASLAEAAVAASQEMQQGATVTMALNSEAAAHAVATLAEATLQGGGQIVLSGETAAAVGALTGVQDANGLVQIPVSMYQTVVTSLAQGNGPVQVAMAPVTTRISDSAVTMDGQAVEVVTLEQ
Chain of Cellular tumor antigen p53 (Homo sapiens) (P04637 whole entry, looked up): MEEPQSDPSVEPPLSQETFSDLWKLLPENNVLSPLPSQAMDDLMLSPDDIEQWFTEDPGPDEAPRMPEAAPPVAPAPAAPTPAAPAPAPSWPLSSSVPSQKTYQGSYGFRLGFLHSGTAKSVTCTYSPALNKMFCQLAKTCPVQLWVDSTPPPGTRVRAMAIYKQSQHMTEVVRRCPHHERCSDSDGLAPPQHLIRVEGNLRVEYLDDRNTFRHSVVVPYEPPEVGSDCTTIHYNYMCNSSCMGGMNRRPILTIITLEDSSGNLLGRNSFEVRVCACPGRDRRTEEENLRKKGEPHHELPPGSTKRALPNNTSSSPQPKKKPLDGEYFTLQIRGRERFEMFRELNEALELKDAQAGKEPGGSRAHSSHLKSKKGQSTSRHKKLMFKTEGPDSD
Chain of Hypoxia-inducible factor 1-alpha (Homo sapiens) (Q16665 whole entry, looked up): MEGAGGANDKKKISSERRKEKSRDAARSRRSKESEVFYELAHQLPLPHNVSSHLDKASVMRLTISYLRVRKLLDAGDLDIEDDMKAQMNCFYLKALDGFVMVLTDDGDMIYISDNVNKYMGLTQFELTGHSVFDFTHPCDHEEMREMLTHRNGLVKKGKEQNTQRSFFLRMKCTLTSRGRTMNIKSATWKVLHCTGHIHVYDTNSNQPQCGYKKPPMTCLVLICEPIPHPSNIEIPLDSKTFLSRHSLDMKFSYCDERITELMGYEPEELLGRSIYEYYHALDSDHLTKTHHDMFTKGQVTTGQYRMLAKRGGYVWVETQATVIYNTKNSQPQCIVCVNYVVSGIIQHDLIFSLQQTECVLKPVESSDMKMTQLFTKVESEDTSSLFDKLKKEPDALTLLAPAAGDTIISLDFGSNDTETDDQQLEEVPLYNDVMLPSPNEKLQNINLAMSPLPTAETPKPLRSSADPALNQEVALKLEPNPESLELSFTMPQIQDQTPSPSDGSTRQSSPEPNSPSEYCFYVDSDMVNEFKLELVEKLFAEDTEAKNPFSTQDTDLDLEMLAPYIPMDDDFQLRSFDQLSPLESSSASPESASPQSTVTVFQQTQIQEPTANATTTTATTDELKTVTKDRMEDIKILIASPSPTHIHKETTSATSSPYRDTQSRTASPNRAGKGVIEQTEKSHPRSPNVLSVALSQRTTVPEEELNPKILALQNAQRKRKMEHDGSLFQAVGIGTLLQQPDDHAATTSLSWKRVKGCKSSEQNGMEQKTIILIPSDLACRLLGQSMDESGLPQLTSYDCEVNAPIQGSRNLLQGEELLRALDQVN
Chain of Nuclear receptor subfamily 4 group A member 2 (Homo sapiens) (P43354 whole entry, looked up, the tested form may be a part): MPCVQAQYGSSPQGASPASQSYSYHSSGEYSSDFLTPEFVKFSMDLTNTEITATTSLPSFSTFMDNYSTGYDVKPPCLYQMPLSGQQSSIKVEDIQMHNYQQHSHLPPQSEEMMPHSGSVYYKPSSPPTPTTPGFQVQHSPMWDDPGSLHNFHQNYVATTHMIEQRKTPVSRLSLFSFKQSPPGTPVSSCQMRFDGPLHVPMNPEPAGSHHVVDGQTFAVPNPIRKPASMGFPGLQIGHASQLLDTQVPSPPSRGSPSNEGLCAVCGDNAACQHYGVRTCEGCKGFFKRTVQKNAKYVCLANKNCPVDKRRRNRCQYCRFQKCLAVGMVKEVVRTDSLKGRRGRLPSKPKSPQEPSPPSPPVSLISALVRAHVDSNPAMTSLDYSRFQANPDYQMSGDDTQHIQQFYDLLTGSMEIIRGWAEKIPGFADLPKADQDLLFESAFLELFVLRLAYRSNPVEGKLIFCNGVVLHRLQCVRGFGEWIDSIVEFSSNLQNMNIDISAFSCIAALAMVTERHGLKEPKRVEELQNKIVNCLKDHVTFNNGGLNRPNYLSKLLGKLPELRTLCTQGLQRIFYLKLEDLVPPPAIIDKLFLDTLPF
Chain of Retinoic acid receptor RXR-alpha (Homo sapiens) (P19793 whole entry, looked up, the tested form may be a part): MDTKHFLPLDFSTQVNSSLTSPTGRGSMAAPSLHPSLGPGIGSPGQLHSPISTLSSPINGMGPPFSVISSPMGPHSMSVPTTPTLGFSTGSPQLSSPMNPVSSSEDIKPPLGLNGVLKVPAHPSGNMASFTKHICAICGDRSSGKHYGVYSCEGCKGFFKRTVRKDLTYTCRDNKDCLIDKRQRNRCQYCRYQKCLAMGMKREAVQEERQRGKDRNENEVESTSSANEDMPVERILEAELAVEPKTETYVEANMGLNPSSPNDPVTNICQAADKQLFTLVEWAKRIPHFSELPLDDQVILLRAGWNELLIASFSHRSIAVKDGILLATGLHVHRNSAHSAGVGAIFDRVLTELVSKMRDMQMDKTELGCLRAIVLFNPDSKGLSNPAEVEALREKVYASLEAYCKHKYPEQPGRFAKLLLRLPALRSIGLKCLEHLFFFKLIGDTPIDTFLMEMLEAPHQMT
Chain of Transcriptional activator Myb (Homo sapiens) (P10242 whole entry, looked up): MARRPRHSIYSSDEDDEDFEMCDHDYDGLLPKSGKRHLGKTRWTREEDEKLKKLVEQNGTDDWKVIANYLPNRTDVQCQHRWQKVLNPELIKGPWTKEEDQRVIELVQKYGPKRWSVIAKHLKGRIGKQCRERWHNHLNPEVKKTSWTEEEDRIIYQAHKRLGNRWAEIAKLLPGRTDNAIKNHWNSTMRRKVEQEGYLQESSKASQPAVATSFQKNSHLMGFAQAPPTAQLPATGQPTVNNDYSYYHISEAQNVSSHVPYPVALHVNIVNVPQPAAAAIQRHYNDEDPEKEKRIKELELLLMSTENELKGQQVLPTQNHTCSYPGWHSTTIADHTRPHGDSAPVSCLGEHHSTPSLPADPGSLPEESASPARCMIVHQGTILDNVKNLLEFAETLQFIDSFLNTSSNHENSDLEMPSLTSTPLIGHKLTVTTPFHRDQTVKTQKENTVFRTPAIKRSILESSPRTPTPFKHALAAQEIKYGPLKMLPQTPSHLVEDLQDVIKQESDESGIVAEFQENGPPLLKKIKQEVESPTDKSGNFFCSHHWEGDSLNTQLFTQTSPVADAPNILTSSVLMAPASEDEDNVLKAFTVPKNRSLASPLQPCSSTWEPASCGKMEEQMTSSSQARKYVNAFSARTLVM
Chain of Hepatocyte nuclear factor 6 (Homo sapiens) (Q9UBC0 whole entry, looked up): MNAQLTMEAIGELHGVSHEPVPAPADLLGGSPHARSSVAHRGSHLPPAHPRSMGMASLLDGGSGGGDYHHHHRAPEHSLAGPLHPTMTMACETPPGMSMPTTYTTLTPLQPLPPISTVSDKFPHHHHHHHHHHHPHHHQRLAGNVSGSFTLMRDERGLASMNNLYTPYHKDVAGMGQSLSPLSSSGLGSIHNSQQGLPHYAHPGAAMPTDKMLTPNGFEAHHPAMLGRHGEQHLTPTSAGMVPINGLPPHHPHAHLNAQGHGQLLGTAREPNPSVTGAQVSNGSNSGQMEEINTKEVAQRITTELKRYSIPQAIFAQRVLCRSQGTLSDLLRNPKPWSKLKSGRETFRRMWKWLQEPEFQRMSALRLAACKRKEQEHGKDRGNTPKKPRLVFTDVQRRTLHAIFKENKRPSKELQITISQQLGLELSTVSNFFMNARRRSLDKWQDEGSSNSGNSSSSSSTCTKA

CCCCCCC1CCOC1=O (centres undefined)
not listed: [14] | [15] | [16] | [17] | [18] | [19] | [20]
inactive: all other assays above

CC(C)(O)C#N
not listed: [2] | [3] | [7] | [19] | [20]
inactive: all other assays above

C=COCCCl
not listed: [4] | [11] | [12] | [13] | [17] | [18]
inactive: all other assays above

Cc1ccc(N(SC(F)(Cl)Cl)S(=O)(=O)N(C)C)cc1
active: [3] 14.7 µM | [6] 16.5 µM | [7] 15.8 µM | [19] 11.1 µM | [15] 16.6 µM | [13] 44.8 µM
not listed: [2] | [4] | [9] | [14] | [20]
inactive: all other assays above

CN1C[C@H](C(=O)N[C@]2(C)O[C@@]3(O)[C@@H]4CCCN4C(=O)[C@H](Cc4ccccc4)N3C2=O)C=C2c3cccc4[nH]cc(c34)C[C@H]21
not listed: [4] | [15] | [16] | [19] | [20]
inactive: all other assays above

SCc1ccco1
inactive: [1] | [14] | [2] | [3] | [6] | [7] | [8] | [19] | [16] | [17] | [9]

CN(C)N
not listed: [3] | [8] | [11] | [14] | [17] | [18]
inactive: all other assays above

Oc1ccc(Cl)cc1
not listed: [2] | [3] | [6] | [7] | [17]
inactive: all other assays above

CCOC(=O)NC(=S)Nc1ccccc1NC(=S)NC(=O)OCC
active: [11] 59.6 µM | [18] 85.4 µM | [12] 77.3 µM | [13] 64 µM
not listed: [8] | [10] | [20]
inactive: all other assays above

Source: PubChem BioAssay (EPA / NIEHS)
